In PubChem BioAssay one finds differential viability (reversal) and viability data, which are given here for 40 compounds.

Active and inactive are the calls of the source.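 How the source made its calls: active means viability loss from added drug above about 55%, and viability with drug at most 40%, in both replicates (limit read from the data, passing the limit was not always enough); inconclusive means both conditions met in only one replicate; inactive means neither replicate meets both conditions.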

As a reminder, the viability is a read-out of living cells in per cent, often relative to untreated cells.

One assay in a line: MRP1 drug-resistance reversers in H69AR cells – cell-based, doxorubicin co-treatment, pilot screen (AID 601). The settings on record: H69AR cells + 2 uM doxorubicin, CellTiter-Glo, 72 h; at 10 µM; stronger effect = higher value. On the technique in general: ATP-based viability assays read luminescence as a measure of living cells.
For `COc1ccc(C2=CC(=O)OC3(CCCCC3)O2)cc1`, the differential viability (reversal) was -28.8% (inactive).
As to `CCCCNC(=O)c1nnn(-c2ccccc2)c1N`, the differential viability (reversal) was -0.63% (inactive).
In the case of `Cc1ccc(Nc2nc(Oc3ccc(=O)[nH]n3)nc(N(C)C)n2)cc1`, the differential viability (reversal) is 16.1% (inactive).
As to `CN(C(=O)C1CCOC1)c1nnc(-c2cccnc2)s1` (stereo not given), the differential viability (reversal) was 4.19% (inactive).
The same measure, in the same setting: the result for `NS(=O)(=O)c1cc2c(cc1Cl)NC=NS2(=O)=O` reads 4.17% (inactive).
On to `COc1cccc(NC(=O)COC(=O)c2cccnc2)c1`, for which the differential viability (reversal) was 5.84% (inactive).
For the compound `CCN=C1SC(CC(=O)Nc2ccccc2OCC)C(=O)N1CC` (stereo not given), the differential viability (reversal) is 8.11% (inactive).
Regarding `O=S(=O)(NC1CCCCC1NS(=O)(=O)c1ccc(F)cc1)c1ccc(F)cc1` (stereo not given), the differential viability (reversal) is -1.67% (inactive).
The same measure, in the same setting: the result for `CCn1cnc2sc(C(=O)Nc3ccc4c(c3)OCO4)c(C)c2c1=O` reads 11% (inactive); that for `O=C1C2CCCN2C(c2ccccc2)N1c1ccc(Cl)cc1` (stereo not given), 19% (inactive).
`CNc1nnc(-c2cccc(N(C)C)c2)s1`: the differential viability (reversal) was 7.45% (inactive).
On the same count and under the same terms, the result for `COC(=O)Cc1c(C)nc2nc[nH]n2c1=O` reads 9.79% (inactive).
Same read-out and setting: to `CCC(c1nnc(SCC(=O)Nc2ccc(C(=O)Nc3ccccc3OC)cc2)o1)N(C)C` (stereo not given) belongs 7.67% (inactive).
With `CC1Oc2ccccc2N(Cc2ccccc2Cl)C1=O` (stereo not given), the differential viability (reversal) was 11.3% (inactive).
Take `CCn1cc(C(=O)O)c(=O)c2ccc(C)nc21`: the differential viability (reversal) is 0.53% (inactive).
With `COc1ccccc1NC(=O)Cc1noc(CSc2cc(C)c3ccccc3n2)n1`, the differential viability (reversal) is 11.8% (inactive).
Regarding `CC(COc1ccccc1)N(CCCl)Cc1ccccc1` (stereo not given), the differential viability (reversal) was 9.34% (inactive).
Regarding `O=C(c1cnc2sccn2c1=O)N1CCc2ccccc2C1`, the differential viability (reversal) was 7.95% (inactive).
In the case of `COc1ccccc1N1CCN(c2cc(N3CCCC3)nc(C)n2)CC1`, the differential viability (reversal) was -3.8% (inactive).
Turning to `COC(=O)CCn1nnc(-c2ccc(C)cc2)n1`, the differential viability (reversal) is 3.69% (inactive).
The same measure, in the same setting: the result for `Cc1cccc(-n2c(SCc3cc(=O)n4ccsc4n3)nc3ccccc32)c1` reads -9.64% (inactive).
Turning to `COc1ccc(CCN2C(=O)CC(N3CCOCC3)C2=O)cc1` (stereo not given), the differential viability (reversal) is 16.3% (inactive).
Still for that read-out and setting: the result for `CCCCCCC(c1c(C)n(C)n(-c2ccccc2)c1=O)c1c(C)n(C)n(-c2ccccc2)c1=O` reads 2.09% (inactive).
For the compound `CCCCSc1nnc([C@H](C)NC(=O)OC(C)(C)C)o1`, the differential viability (reversal) was -10.7% (inactive).
With `Cc1c(N=C2SCC(=O)N2c2c(C)n(C)n(-c3ccccc3)c2=O)c(=O)n(-c2ccccc2)n1C`, the differential viability (reversal) is 3.54% (inactive).
With `Cc1nc2ccc(C(=O)O)cc2c2c1CC(C)S2` (stereo not given), the differential viability (reversal) is -2.25% (inactive).
With `CC1(C)CC(=O)C(CC(=O)NC(=O)NCc2ccccc2)=C(O)C1`, the differential viability (reversal) is 9.89% (inactive).
The same measure, in the same setting: to `O=C(Nc1ccccc1Cl)c1c(F)c(F)c(F)c(F)c1F` belongs -7.56% (inactive).
The same measure, in the same setting: the result for `COC(=O)c1ccc(CSc2nnnn2Cc2ccccc2)cc1` reads 0.715% (inactive); that for `Cc1ccc(F)cc1NC(=O)C1CCCN(c2ncccn2)C1` (stereo not given), -1.88% (inactive); that for `O=C(NCc1ccccc1)C1CCCN(S(=O)(=O)c2cccnc2)C1` (stereo not given), 6.21% (inactive).
On to `COc1cc(NS(=O)(=O)c2ccc(N)cc2)nc(OC)n1`, for which the differential viability (reversal) is 11.7% (inactive).
In the case of `Cc1cc(=O)[nH]c(SCc2nc3ncccn3c2Br)n1`, the differential viability (reversal) was -2.9% (inactive).
In the case of `CC(=O)OCC1=C(C(=O)O)N2C(=O)[C@@H](NC(=O)Cc3cccs3)[C@H]2SC1`, the differential viability (reversal) is 3.98% (inactive).
Consider `CCc1nn(CC(=O)N2CCN(Cc3ccc4c(c3)OCO4)CC2)c(=O)c2cc3occc3n12`, for which the differential viability (reversal) was -2.36% (inactive).
Regarding `CC(=O)OC[C@H]1O[C@@H](n2ncc(=O)[nH]c2=O)[C@H](OC(C)=O)[C@@H]1OC(C)=O`, the differential viability (reversal) is 3.12% (inactive).
Consider `Cc1cc(C)cc(-n2nnc(C(=O)NCc3ccc4c(c3)OCO4)c2N)c1`, for which the differential viability (reversal) was -6.51% (inactive).
Take `C=CCNc1nc2c(c(=O)n(C)c(=O)n2C)n1CCCCCC`: the differential viability (reversal) was 0.165% (inactive).
Turning to `O=C(CSc1nc2ccccc2[nH]1)c1ccc2c(c1)OCO2`, the differential viability (reversal) was 22.7% (inactive).
As for `NS(=O)(=O)c1cc2c(cc1Cl)NCNS2(=O)=O`, the differential viability (reversal) was -5.11% (inactive).

Staying with this assay, now noted: H69AR cells + 2 uM doxorubicin, CellTiter-Glo, 72 h; measured here: viability with 2 uM doxorubicin; at 10 µM; stronger effect = lower value.
For `COc1ccc(C2=CC(=O)OC3(CCCCC3)O2)cc1`, the viability was determined as 85.3%.
On to `CCCCNC(=O)c1nnn(-c2ccccc2)c1N`, for which the viability worked out at 92.8%.
For `Cc1ccc(Nc2nc(Oc3ccc(=O)[nH]n3)nc(N(C)C)n2)cc1`, the viability was determined as 77.9%.
As to `CN(C(=O)C1CCOC1)c1nnc(-c2cccnc2)s1` (stereo not given), the viability came out at 84.3%.
As for `NS(=O)(=O)c1cc2c(cc1Cl)NC=NS2(=O)=O`, the viability was found to be 95.9%.
Turning to `COc1cccc(NC(=O)COC(=O)c2cccnc2)c1`, the viability came to 85.3%.
On the same count and under the same terms, the result for `CCN=C1SC(CC(=O)Nc2ccccc2OCC)C(=O)N1CC` (stereo not given) reads 86.4%.
In the case of `O=S(=O)(NC1CCCCC1NS(=O)(=O)c1ccc(F)cc1)c1ccc(F)cc1` (stereo not given), the viability turned out to be 95.8%.
In the case of `CCn1cnc2sc(C(=O)Nc3ccc4c(c3)OCO4)c(C)c2c1=O`, the viability came to 83%.
As to `O=C1C2CCCN2C(c2ccccc2)N1c1ccc(Cl)cc1` (stereo not given), the viability worked out at 85.2%.
`CNc1nnc(-c2cccc(N(C)C)c2)s1`: the viability was determined as 84.6%.
`COC(=O)Cc1c(C)nc2nc[nH]n2c1=O`: the viability came to 95.3%.
On the same count and under the same terms, the result for `CCC(c1nnc(SCC(=O)Nc2ccc(C(=O)Nc3ccccc3OC)cc2)o1)N(C)C` (stereo not given) reads 99%; that for `CC1Oc2ccccc2N(Cc2ccccc2Cl)C1=O` (stereo not given), 77.8%; that for `CCn1cc(C(=O)O)c(=O)c2ccc(C)nc21`, 100%.
In the case of `COc1ccccc1NC(=O)Cc1noc(CSc2cc(C)c3ccccc3n2)n1`, the viability turned out to be 80.7%.
On to `CC(COc1ccccc1)N(CCCl)Cc1ccccc1` (stereo not given), for which the viability was 46.7%.
Turning to `O=C(c1cnc2sccn2c1=O)N1CCc2ccccc2C1`, the viability is 96.2%.
Regarding `COc1ccccc1N1CCN(c2cc(N3CCCC3)nc(C)n2)CC1`, the viability was 91.6%.
`COC(=O)CCn1nnc(-c2ccc(C)cc2)n1`: the viability is 90.4%.
With `Cc1cccc(-n2c(SCc3cc(=O)n4ccsc4n3)nc3ccccc32)c1`, the viability is 88.1%.
For `COc1ccc(CCN2C(=O)CC(N3CCOCC3)C2=O)cc1` (stereo not given), the viability came out at 79.9%.
Regarding `CCCCCCC(c1c(C)n(C)n(-c2ccccc2)c1=O)c1c(C)n(C)n(-c2ccccc2)c1=O`, the viability is 78.7%.
Regarding `CCCCSc1nnc([C@H](C)NC(=O)OC(C)(C)C)o1`, the viability amounted to 101%.
Take `Cc1c(N=C2SCC(=O)N2c2c(C)n(C)n(-c3ccccc3)c2=O)c(=O)n(-c2ccccc2)n1C`: the viability is 90.6%.
In the case of `Cc1nc2ccc(C(=O)O)cc2c2c1CC(C)S2` (stereo not given), the viability was found to be 93.1%.
In the case of `CC1(C)CC(=O)C(CC(=O)NC(=O)NCc2ccccc2)=C(O)C1`, the viability came out at 94.7%.
Still for that read-out and setting: the result for `O=C(Nc1ccccc1Cl)c1c(F)c(F)c(F)c(F)c1F` reads 97.8%; that for `COC(=O)c1ccc(CSc2nnnn2Cc2ccccc2)cc1`, 85.2%; that for `Cc1ccc(F)cc1NC(=O)C1CCCN(c2ncccn2)C1` (stereo not given), 90.6%.
Same read-out and setting: to `O=C(NCc1ccccc1)C1CCCN(S(=O)(=O)c2cccnc2)C1` (stereo not given) belongs 92.8%; to `COc1cc(NS(=O)(=O)c2ccc(N)cc2)nc(OC)n1`, 88.4%; to `Cc1cc(=O)[nH]c(SCc2nc3ncccn3c2Br)n1`, 91.8%.
For the compound `CC(=O)OCC1=C(C(=O)O)N2C(=O)[C@@H](NC(=O)Cc3cccs3)[C@H]2SC1`, the viability was 90.2%.
Same read-out and setting: to `CCc1nn(CC(=O)N2CCN(Cc3ccc4c(c3)OCO4)CC2)c(=O)c2cc3occc3n12` belongs 94.2%; to `CC(=O)OC[C@H]1O[C@@H](n2ncc(=O)[nH]c2=O)[C@H](OC(C)=O)[C@@H]1OC(C)=O`, 88.2%; to `Cc1cc(C)cc(-n2nnc(C(=O)NCc3ccc4c(c3)OCO4)c2N)c1`, 104%.
`C=CCNc1nc2c(c(=O)n(C)c(=O)n2C)n1CCCCCC`: the viability was determined as 82.4%.
On the same count and under the same terms, to `O=C(CSc1nc2ccccc2[nH]1)c1ccc2c(c1)OCO2` belongs 83.8%; to `NS(=O)(=O)c1cc2c(cc1Cl)NCNS2(=O)=O`, 96.4%.
